Measurements taken from the supplement of paper PMC11732987, “Enantioselective OTUD7B fragment discovery through chemoproteomics screening and high-throughput optimisation” (Communications Chemistry, 2025).

What was measured:
Assay in all cases: log2 ratio of Biotin-Ahx-Ub-VS probe labelling (fragment/DMSO); higher = less target engagement (more negative = stronger competition), active = hit call of the paper (q ≤ 0.05, log2 ratio ≤ -1)
Details in all cases: compound concentration: 200 uM; treatment time: 3 h
USP19 = target: T1, USP19 (UniProt O94966)
T1 sequence (whole entry): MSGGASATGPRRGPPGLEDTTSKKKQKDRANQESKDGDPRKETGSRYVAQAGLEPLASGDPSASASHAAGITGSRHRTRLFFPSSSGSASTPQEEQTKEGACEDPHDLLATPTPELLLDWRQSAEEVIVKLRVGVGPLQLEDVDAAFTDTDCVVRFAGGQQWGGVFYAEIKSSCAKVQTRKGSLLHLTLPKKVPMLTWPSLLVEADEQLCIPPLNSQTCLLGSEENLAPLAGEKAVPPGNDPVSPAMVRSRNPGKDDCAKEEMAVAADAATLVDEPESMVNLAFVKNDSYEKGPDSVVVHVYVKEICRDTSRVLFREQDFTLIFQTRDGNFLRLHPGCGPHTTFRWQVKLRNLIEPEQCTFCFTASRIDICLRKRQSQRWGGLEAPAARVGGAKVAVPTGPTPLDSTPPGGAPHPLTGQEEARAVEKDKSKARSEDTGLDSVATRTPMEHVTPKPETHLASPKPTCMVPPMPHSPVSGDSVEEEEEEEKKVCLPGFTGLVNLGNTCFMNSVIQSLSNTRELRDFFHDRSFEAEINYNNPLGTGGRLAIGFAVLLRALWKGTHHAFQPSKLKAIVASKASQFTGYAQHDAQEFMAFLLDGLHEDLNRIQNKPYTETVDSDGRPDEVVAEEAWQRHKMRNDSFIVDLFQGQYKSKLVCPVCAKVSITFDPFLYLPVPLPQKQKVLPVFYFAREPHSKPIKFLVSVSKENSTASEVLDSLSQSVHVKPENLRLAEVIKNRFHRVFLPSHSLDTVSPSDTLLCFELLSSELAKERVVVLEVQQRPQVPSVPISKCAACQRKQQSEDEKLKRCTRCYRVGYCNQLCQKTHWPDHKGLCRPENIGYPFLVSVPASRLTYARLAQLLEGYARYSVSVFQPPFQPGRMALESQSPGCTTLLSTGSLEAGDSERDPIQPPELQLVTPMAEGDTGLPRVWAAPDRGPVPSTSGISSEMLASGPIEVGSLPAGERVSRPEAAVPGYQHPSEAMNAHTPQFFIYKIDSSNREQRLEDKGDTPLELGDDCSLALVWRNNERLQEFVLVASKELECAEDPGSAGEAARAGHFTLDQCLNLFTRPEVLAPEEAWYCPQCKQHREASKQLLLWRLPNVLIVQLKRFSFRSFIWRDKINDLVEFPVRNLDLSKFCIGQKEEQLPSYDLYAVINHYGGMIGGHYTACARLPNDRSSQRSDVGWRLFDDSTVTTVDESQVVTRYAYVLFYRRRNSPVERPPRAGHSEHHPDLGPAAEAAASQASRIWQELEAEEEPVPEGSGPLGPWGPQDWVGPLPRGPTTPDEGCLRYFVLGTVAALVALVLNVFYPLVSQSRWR
Summary of the method: (§1)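 HEK293T lysate in Tris/CHAPS/IGEPAL buffer with protease inhibitors (495 µg per sample) was given fragment at 200 µM or vehicle for 3 h, in triplicate. It then received Biotin-Ahx-Ub-VS at 0.5 µM final for 1 h. Labelled DUBs were NeutrAvidin-enriched, digested with LysC and trypsin, and run by diaPASEF LC-MS/MS. Values are average log2 fragment/vehicle ratios by unpaired t-test on global-median-normalised Spectronaut quantities of proteins with ≥2 unique peptides.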

USP22 = target: T2, USP22 (UniProt Q9UPT9)
T2 sequence (whole entry): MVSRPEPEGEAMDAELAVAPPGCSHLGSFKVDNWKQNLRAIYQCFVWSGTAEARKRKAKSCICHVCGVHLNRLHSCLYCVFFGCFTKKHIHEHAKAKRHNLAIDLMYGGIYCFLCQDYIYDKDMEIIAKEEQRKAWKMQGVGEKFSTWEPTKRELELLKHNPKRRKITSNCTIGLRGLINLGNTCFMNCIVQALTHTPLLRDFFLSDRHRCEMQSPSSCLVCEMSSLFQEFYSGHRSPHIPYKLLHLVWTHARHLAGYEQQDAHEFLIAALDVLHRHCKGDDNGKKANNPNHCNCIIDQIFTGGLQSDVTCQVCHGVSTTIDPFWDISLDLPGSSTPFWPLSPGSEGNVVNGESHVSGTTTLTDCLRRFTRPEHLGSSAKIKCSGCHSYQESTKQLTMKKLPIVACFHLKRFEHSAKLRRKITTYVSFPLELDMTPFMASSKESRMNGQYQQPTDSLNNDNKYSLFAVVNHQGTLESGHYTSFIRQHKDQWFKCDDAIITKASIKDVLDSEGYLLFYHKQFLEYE
Summary of the method: as §1

USP24 = USP24 (UniProt Q9UPU5)
Summary of the method: as §1

USP25 = target: T3, USP25 (UniProt Q9UHP3)
T3 sequence (whole entry): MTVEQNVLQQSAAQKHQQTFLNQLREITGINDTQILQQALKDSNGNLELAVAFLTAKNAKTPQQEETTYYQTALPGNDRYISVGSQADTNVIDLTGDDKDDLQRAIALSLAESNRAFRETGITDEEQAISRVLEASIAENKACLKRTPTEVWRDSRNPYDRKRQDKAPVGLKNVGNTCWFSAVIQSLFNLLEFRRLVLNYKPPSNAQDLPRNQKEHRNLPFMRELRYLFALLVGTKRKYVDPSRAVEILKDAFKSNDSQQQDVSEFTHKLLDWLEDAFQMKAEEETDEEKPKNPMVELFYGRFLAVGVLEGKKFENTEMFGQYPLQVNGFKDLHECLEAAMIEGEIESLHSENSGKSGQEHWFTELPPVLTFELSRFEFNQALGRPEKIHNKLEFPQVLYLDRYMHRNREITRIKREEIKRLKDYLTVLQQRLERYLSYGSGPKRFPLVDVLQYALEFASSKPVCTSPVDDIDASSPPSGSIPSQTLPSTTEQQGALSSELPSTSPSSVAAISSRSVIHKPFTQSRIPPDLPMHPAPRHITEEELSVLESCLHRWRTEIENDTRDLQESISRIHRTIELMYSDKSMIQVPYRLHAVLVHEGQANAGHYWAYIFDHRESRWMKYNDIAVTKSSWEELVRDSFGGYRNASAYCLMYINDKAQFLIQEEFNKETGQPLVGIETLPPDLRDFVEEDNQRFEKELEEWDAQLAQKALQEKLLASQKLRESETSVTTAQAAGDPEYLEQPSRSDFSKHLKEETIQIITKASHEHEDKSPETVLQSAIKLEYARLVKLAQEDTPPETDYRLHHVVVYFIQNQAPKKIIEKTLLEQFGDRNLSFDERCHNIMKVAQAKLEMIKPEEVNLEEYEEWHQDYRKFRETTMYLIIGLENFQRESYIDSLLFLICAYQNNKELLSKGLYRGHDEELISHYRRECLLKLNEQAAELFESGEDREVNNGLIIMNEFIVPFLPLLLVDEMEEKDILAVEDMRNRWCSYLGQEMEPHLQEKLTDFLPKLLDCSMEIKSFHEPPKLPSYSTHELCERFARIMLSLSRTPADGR
Summary of the method: as §1

USP28 = target: T4, USP28 (UniProt Q96RU2)
T4 sequence (whole entry): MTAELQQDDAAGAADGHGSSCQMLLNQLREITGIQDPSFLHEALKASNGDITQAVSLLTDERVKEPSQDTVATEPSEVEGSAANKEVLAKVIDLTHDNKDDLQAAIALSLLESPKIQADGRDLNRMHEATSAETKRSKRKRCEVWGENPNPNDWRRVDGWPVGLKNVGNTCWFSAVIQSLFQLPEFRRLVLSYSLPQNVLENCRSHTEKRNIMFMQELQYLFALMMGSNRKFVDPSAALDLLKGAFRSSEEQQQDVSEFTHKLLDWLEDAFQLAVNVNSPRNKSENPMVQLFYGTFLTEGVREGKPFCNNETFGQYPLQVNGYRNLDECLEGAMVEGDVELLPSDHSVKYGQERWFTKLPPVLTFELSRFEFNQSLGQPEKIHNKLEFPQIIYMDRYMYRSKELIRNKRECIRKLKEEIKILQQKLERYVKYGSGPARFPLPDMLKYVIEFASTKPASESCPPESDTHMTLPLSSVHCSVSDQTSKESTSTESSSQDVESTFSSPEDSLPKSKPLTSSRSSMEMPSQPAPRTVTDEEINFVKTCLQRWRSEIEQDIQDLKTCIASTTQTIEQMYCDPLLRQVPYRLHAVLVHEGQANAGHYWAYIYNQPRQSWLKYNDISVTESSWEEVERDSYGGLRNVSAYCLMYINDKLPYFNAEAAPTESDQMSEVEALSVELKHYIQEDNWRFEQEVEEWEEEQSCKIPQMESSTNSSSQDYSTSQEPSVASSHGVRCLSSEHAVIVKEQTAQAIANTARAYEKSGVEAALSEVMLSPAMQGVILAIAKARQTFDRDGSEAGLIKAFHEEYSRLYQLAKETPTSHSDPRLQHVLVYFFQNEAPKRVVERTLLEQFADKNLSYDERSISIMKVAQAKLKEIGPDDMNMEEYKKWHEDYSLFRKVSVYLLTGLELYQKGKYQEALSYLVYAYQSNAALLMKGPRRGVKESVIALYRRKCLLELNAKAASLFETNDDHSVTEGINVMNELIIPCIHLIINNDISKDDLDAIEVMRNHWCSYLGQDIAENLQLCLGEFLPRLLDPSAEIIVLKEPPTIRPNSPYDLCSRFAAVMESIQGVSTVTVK
Summary of the method: as §1

Measured: log2 ratio of Biotin-Ahx-Ub-VS probe labelling

Chain of USP24 (Q9UPU5 whole entry): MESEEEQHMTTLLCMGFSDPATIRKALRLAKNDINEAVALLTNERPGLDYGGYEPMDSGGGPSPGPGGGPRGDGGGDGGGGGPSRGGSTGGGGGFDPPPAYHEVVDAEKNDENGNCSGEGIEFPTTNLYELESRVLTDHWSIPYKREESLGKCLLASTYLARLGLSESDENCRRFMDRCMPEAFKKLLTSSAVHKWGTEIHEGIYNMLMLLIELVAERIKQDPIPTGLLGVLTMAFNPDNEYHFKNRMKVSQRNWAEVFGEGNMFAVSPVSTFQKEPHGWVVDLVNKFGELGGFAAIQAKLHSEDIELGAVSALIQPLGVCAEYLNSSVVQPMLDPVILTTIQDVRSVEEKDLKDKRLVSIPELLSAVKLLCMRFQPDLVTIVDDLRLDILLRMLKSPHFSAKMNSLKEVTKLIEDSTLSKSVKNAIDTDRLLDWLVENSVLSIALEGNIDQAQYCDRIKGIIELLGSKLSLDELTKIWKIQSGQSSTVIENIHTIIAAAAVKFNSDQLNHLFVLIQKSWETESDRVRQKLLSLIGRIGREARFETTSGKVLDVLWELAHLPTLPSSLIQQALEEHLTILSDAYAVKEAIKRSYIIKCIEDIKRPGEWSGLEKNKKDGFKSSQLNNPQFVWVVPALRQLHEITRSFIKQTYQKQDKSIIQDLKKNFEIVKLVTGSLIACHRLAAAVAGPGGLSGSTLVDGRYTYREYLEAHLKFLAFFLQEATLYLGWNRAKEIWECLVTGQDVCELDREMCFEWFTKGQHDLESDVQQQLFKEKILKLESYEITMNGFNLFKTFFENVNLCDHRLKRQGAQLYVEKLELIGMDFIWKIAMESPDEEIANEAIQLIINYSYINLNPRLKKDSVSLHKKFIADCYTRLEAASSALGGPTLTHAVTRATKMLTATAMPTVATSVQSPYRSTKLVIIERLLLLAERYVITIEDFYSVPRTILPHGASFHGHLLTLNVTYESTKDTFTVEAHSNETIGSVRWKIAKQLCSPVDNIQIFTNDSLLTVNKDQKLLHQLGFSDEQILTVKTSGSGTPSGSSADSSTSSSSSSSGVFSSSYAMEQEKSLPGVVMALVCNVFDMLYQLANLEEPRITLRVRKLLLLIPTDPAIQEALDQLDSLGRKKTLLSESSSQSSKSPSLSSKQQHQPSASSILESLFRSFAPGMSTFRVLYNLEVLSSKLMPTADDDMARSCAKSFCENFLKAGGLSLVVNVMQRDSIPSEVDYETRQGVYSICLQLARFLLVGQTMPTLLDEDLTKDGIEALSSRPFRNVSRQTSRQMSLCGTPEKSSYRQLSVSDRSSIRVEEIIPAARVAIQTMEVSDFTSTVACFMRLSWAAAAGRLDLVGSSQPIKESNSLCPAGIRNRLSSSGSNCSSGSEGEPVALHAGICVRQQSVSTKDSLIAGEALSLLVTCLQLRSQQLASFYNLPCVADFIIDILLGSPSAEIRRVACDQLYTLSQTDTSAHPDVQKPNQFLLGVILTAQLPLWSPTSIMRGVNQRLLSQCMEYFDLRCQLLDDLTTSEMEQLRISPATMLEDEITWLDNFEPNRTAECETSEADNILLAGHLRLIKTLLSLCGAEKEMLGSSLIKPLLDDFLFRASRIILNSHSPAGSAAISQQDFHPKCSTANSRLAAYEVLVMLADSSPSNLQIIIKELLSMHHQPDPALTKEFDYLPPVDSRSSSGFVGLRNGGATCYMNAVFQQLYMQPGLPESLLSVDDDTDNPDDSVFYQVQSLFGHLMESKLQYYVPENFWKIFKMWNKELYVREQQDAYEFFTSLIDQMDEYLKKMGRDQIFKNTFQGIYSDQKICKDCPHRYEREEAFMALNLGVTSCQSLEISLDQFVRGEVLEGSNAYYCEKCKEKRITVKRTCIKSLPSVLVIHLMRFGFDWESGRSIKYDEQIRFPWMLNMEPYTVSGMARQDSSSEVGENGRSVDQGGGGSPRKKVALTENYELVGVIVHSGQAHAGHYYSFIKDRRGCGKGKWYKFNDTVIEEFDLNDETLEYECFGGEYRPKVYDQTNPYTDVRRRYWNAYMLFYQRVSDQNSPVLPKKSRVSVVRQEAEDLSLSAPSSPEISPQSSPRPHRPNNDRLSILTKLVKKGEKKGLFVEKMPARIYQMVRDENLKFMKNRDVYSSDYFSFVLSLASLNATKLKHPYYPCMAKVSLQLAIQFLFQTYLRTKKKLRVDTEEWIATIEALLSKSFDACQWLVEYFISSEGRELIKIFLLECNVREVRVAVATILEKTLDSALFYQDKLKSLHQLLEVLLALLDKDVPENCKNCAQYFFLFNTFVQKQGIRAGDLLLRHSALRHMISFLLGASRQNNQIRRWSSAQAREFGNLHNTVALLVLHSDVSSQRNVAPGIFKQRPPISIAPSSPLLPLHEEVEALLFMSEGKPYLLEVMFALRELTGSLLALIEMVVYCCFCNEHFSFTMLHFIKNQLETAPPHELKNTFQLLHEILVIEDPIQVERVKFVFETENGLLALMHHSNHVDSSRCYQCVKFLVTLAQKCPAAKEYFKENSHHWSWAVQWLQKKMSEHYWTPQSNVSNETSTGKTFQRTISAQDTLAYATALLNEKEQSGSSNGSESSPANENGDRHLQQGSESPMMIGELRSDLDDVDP

O=C(CCl)N1CCCCCC1c1ncon1 (stereo not given)
inactive: USP19 -0.0696 | USP22 -0.0397 | USP24 -0.257 | USP25 -0.435 | USP28 -0.35
